Experimental data from ChEMBL document CHEMBL3433997, “St. Jude Leishmania screening dataset” (2016).

Experiments:
Type in all cases: functional
[1] = molecular target: Solute carrier family 2, facilitated glucose transporter member 1 (Homo sapiens) (UniProt P11166); experiment: ST_JUDE_LEISH: Cytotoxicity at 2uM final concentration against transgenic Leishmania Mexicana promastigotes LmGLUT1 that are glucose transport deficient and complemented with the human glucose transporter GLUT1. Activity is measured by DNA content using SYBR green in vitro
Sequence of Solute carrier family 2, facilitated glucose transporter member 1 (Homo sapiens) (P11166 whole entry): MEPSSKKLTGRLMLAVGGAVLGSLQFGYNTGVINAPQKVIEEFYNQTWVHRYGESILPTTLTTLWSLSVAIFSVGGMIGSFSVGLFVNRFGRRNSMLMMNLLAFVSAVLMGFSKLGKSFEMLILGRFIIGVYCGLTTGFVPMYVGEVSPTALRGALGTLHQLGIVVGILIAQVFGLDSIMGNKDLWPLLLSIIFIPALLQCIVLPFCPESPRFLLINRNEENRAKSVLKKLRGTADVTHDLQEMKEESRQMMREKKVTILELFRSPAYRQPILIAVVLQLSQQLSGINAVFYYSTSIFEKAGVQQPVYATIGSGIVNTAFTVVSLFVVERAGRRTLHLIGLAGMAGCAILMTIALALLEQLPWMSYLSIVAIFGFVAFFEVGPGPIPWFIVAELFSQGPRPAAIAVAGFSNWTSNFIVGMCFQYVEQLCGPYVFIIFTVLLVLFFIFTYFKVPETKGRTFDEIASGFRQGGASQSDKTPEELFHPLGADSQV

[2] = molecular target: Hexose transporter 1 (Plasmodium falciparum) (UniProt O97467); experiment: ST_JUDE_LEISH: Cytotoxicity at 2uM final concentration against transgenic Leishmania Mexicana promastigotes LmPfHT that are glucose transport deficient and complemented with the Plasmodium falciparum hexose transporter. Activity is measured by DNA content using SYBR green in vitro
[3] = molecular target: Glucose transporter (Leishmania mexicana) (UniProt O61059); experiment: ST_JUDE_LEISH: Cytotoxicity at 2uM final concentration against transgenic Leishmania Mexicana promastigotes LmGT2 that are glucose transport deficient and complemented with the L. Mexicana glucose transporter 2. Activity is measured by DNA content using SYBR green in vitro

Structure (SMILES)	inhibition [1]	inhibition [2]	inhibition [3]
CC1(C)N=C(N)N=C(N)N1c1ccccc1	3.26%	3.47%	1.32%
CC(C)(C)c1ccc(C(=O)Nc2ccc(NC(=O)c3ccc([N+](=O)[O-])o3)cc2)cc1	3.39%	4.22%	1.76%
Cc1ccc(Nc2nc(-c3ccccn3)cs2)nc1	75.7%	65.5%	69.3%
NCCNC(=O)c1ccc(-c2cnc3[nH]cc(-c4ccc(C(N)=O)cc4)c3c2)cc1	3.65%	2.58%	2.98%
COc1ccc(CCN(C)CCCCc2ccc(NC(=O)c3cccc4c(=O)c5cc(F)ccc5sc34)cc2)cc1OC	9.78%	4.42%	2.03%
Clc1ccc(OCc2ccccc2)c(-c2nc(-c3nc4ccc(Cl)cc4[nH]3)cs2)c1	3.08%	2.99%	3.09%
O=c1ccc2ccc(F)c3c2n1CC3CN1CCC(NCc2ccc(-c3cccc(Cl)c3)nc2)CC1 (centres undefined)	26.2%	21.3%	14.9%
C=C[C@]1(C)C[C@@H](OC(=O)NC(=O)C2CCN(C(=O)CSc3ccccc3)CC2)[C@]2(C)[C@H](C)CC[C@]3(CCC(=O)[C@H]32)[C@@H](C)[C@@H]1O	10.2%	11.6%	5.56%
Cc1ccc2c(NC(=O)Nc3ccc(N(C)C)cc3)cc(C)nc2c1	5.9%	5.56%	6.28%
O=S1(=O)NCc2ccc(Nc3nccc(Nc4ccc5c(cnn5Cc5ccccc5)c4)n3)cc21	-0.8%	6.35%	-1.65%
CC1N=C(N)N=C(N)N1OCc1cccc2ccccc12 (centres undefined)	1.93%	0.04%	1.84%
O=C(/C=C/c1ccc(Cl)cc1)NCCCCCN1CCC(C(=O)Nc2cccc(Cl)c2)CC1	2.16%	2.2%	0.58%
COc1ccc(OCCCN2CCN(CC(c3ccc(F)cc3)N3CCN(C(C)C)CC3)CC2)c2ccccc12 (centres undefined)	5.57%	5.69%	5.07%
O=C(/C=C/c1ccc(Cl)c(Cl)c1)NCCCCCN1CCC(NC(=O)Nc2ccc(Br)cc2)CC1	-0.66%	-0.06%	-0.46%
Cc1cccc(CNc2nc(C)cc(NCCC(=O)NCc3cccc(F)c3)n2)c1	7.68%	7.53%	4.51%
CCCCN1C(=N)NC(c2ccccc2)(c2ccccc2)C1=O	5.12%	3.94%	3.58%
CC(C)c1nc(N2CCN(C(=S)NCc3ccccc3)CC2)c(C#N)c2c1COC(C)(C)C2	-0.1%	0.47%	0.22%

Structure (SMILES)	inhibition [1]	inhibition [2]	inhibition [3]
Cc1cccc(-c2c(C)nc(N)nc2N)c1	4.96%	2.06%	1.08%
COc1cccc(Cn2ccc3c4c(N)nc(N)nc4ccc32)c1	94.3%	96%	85.1%
Cc1ccccc1-c1cc(=O)c2cc(NC(=O)c3cccs3)ccc2o1	3.19%	1.54%	-8.62%
Cc1cc(-c2cccc3c(C(=O)N4CCc5cc6nccc(N7CCN8CCC[C@H]8C7)c6cc54)cccc23)cc(C)n1	1.99%	-1.7%	2.83%
Nc1cccc(CNCc2ccc(-c3cccc(-c4nc5cc(F)ccc5[nH]4)c3)cc2)c1	-0.29%	-1.11%	-1.93%
CCc1ccc(C(=O)Nc2cccc(CN3CCCN(Cc4ccc(O)cc4)CC3)c2)cc1	2.88%	-2.75%	3.01%
O=C(/C=C/c1ccc(Cl)c(Cl)c1)NCCCCCN1CCC(NS(=O)(=O)c2cc(Cl)cc(Cl)c2)CC1	3.59%	3.03%	3.19%
Cc1nccc2c(NC(=O)N[C@@H]3CCN(c4ncc(C(F)(F)F)cc4Br)C3)cccc12	1.06%	1.71%	0.74%
COc1ccc(O)c(C(=O)c2cc(C(=O)NC3CCCCC3)c(=O)n(C3CCCCC3)c2)c1	5.33%	4.33%	3.2%
CCN(CC)CCNc1c2ccc(Cl)cc2nc2ccc(OC)nc12	3.46%	3.09%	3.99%
Cc1cc(Nc2ccc3c(c2)CCC3)n2ncnc2n1	0.63%	0.55%	0.55%
CN1CCC(NCCS(=O)(=O)c2cccc(Nc3ccc(-c4cccc(F)c4)cn3)c2)CC1	0.4%	0.91%	-0.71%
COc1cc(Cc2cnc(N)nc2N)cc(OCCCOc2ccccc2)c1OC	7.68%	4.04%	4.99%
COc1ccc2cc(C(=O)NC3CCC(CCN4CCc5cc(C#N)ccc5C4)CC3)[nH]c2c1 (centres undefined)	3.48%	0.58%	3.6%
CC(CN1CCN(C)CC1)C(=O)Nc1cccc(-c2cccc(-c3nc4ccccc4[nH]3)c2)c1 (centres undefined)	4.45%	4.44%	2.44%
O=C(/C=C/c1ccc(Cl)c(Cl)c1)NCCCCCN1CCC(NC(=O)Nc2cccc(F)c2)CC1	2.32%	1.97%	2.29%
